MARV entry inh: Marburg virus entry inhibition | AID 540276 | 1.8% of 300,000 active | Potency, µM (top dose mostly 37.8 µM), without a hit: at the highest dose activity change, negative = inhibition, most hits filed as inhibitors | Marburg virus pseudotyped entry inhibition, cell reporter; calls by dose curve; tested in HEK293 cells; note: potency is the fitted concentration of half-maximal effect
LASV entry inh: Lassa virus entry inhibition. 1.2% of 300,000 active. Potency, µM (titrated, usually from 37.9 µM), for the others: at the top dose activity change, negative = inhibition, hits mostly inhibitors. Lassa virus pseudotype entry inhibition, cell reporter; calls by dose curve; tested in HEK293 cells; note: potency is the fitted concentration of half-maximal effect; nearly all actives have a fitted effect of over 50% in size
Giardia FBPA inh-1: blocks Giardia fructose-bisphosphate aldolase activity; A8B2U2; purified Giardia FBPA; Potency, µM (series often up to 59.6 µM), inactives show top-dose activity, negative = inhibition, usual class: inhibitors; 0.71% of 290,000 active; note: potency is the fitted concentration of half-maximal effect; nearly all actives have a fitted effect of over 55% in size
Target sequence (A8B2U2 whole entry, looked up): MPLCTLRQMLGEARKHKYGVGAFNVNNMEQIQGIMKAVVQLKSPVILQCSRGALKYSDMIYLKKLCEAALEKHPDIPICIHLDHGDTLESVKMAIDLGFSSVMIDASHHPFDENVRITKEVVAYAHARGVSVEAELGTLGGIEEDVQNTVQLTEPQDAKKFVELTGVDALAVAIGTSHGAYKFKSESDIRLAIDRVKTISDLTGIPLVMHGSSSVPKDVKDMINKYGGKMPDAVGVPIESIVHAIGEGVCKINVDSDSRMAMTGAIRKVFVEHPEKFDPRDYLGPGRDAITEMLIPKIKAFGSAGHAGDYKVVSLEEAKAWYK
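40 nM FBPA preincubated 10 min at RT with compound (up to 57.5 uM final), then substrate plus GAPDH/TPI/NAD/arsenate coupling and diaphorase/resazurin added. Fluorescence read after 20 min at RT, 525/598 nm.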
HCMV antiviral: human cytomegalovirus inhibition. activity change, negative = inhibition, % at 57.5 µM. AID 1259415. HFF cells, HCMV-luciferase reporter, 72 h; stronger effect = lower value. 4.5% of 410,000 active; in the data active = activity change below about -60%; inconclusive = no clear call, values can overlap the other calls; inactive = above about -39%
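Human foreskin fibroblasts infected with luciferase-reporter HCMV at MOI 1 PFU/cell, compounds at two doses. Luciferase measured 72 h post infection; normalized to buffer-only basal and Salinomycin (10uM) controls.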
FMDV antiviral: antivirals against foot and mouth disease virus; FMDV antiviral cell-based qHTS; Potency, µM (series often up to 57.9 µM), for inactives: at the highest dose activity change, negative = inhibition, usual class: inhibitors; 1.2% of 410,000 active; AID 1159524; calls by dose curve; tested in HEK293T cells; note: read-out not given here; potency is the fitted concentration of half-maximal effect; nearly all actives have a fitted effect of over 45% in size
HCV inhibitor: blocks hepatitis C virus. Huh7.5.1 HCVcc-Cre infection, luciferase reporter, 44 h. Potency, µM (series often up to 41.8 µM), for the others: top-dose activity change, negative = inhibition, hits mostly inhibitors. 3.4% of 340,000 active. AID 651820; note: potency is the fitted concentration of half-maximal effect
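Compounds are dispensed onto cells plated 4 h earlier at 1,000 per well, with HCVcc-Cre virus (about 0.5 moi) added next. Following 44 h of culture, luminescent signal is measured for 15 sec after 15 min with substrate at room temperature.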
Giardia growth: Giardia lamblia growth inhibition; shares compounds with Giardia FBPA inh-1; Giardia lamblia trophozoite growth inhibition; Potency, µM (doses to about 57.5 µM), for the others: at the highest dose activity change, negative = inhibition, actives largely listed as inhibitors; 5% of 1,500 active; AID 2785;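 note: potency is the fitted concentration of half-maximal effect; trophozoites exposed to compound for 48 h at 37 °C; nearly all actives have a fitted effect of over 70% in size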
Mammalian tox: toxic to mammalian cells in Giardia aldolase counter-screen | AID 2786 | Potency, µM (doses to about 57.5 µM), without a hit: top-dose viability change, negative = toxicity, usual class: inhibitors | mammalian cell viability counter-screen, qHTS | 4% of 1,500 active | shares compounds with Giardia FBPA inh-1;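 note: Chinese hamster ovary cells used as mammalian cytotoxicity surrogate; viability measured as cellular ATP by luminescence; potency is the fitted concentration of half-maximal effect; compound exposure lasted 48 h before reading; nearly all actives have a fitted effect of over 60% in size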
Giardia FBPA inh-2: confirmation of Giardia fructose-bisphosphate aldolase inhibitors; shares compounds with Giardia FBPA inh-1; purified Giardia aldolase enzyme activity, qHTS; Potency, µM (top dose mostly 57.5 µM), inactives show top-dose activity change, negative = inhibition, hits mostly inhibitors; 5% of 1,500 active; AID 2787; note: potency is the fitted concentration of half-maximal effect; nearly all actives have a fitted effect of over 45% in size
Rabbit FBPA inh: rabbit FBP aldolase inhibition by Giardia aldolase hits; shares compounds with Giardia FBPA inh-1; Rabbit muscle FBPA enzyme inhibition, selectivity counter-screen; Potency, µM (highest dose often 57.5 µM), for the others: at the top dose activity, negative = inhibition, actives largely listed as inhibitors; 4% of 1,500 active; AID 2794; note: potency is the fitted concentration of half-maximal effect; nearly all actives have a fitted effect of over 60% in size
Target sequence (P00883 whole entry, looked up): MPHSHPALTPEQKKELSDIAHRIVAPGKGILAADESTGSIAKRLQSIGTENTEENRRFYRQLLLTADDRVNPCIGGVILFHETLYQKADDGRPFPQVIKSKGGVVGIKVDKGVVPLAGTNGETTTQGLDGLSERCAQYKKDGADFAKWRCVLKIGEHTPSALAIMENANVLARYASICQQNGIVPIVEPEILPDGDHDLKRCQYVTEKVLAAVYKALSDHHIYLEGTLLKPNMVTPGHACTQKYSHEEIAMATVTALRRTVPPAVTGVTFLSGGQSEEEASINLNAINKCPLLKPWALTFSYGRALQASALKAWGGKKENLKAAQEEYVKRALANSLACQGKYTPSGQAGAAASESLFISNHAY
GAPDH coupling: counter-screen for Giardia aldolase inhibitors: GAPDH coupling enzyme | shares compounds with Giardia FBPA inh-1 | GAPDH coupling enzyme counterscreen, biochemical, qHTS | Potency, µM (highest dose often 57.5 µM), for inactives: at the highest dose activity change, negative = inhibition, usual class: inhibitors | 6% of 1,500 active | AID 2795; note: potency is the fitted concentration of half-maximal effect; nearly all actives have a fitted effect of over 55% in size
Starred values were filed as active, the others as inactive; ? = inconclusive; nt = no result given; ! = repeats disagree; [ ] = remark or other dose. Most compounds without a hit are left out; they make up all but 8.3% or so of the library. Unless noted, calls come from the whole dose curve; as a rule, active = well fitted curve in the direction sought with a large enough effect; inconclusive = small, poorly fitted or top-dose-only effect, or another doubt; inactive = no such curve, though single readings can be large; an effect the other way counts as inactive or inconclusive. % is set by controls: 0 for no effect and ±100 for the full control effect.

SMILES	MARV entry inh	LASV entry inh	Giardia FBPA inh-1	HCMV antiviral	FMDV antiviral	HCV inhibitor	Giardia growth	Mammalian tox	Giardia FBPA inh-2	Rabbit FBPA inh	GAPDH coupling
CC(NC1CCN(Cc2ccccc2)CC1)c1ccc(F)cc1 (centres undefined)	?	?	?	-3	-21%	?	nt	nt	nt	nt	nt
COc1cc(OC)cc(C(=O)NC(=S)N2C[C@H]3C[C@H](C2)c2cccc(=O)n2C3)c1	nt	nt	11µM*	13	-13%	10%	18%	12%	6%	-2%	13%
Brc1ccc(-c2nc3ccccc3s2)s1	?	?	-2%	130	0%	2%	nt	nt	nt	nt	nt
Cc1nc2scc(C)n2c(=O)c1S(=O)(=O)Nc1cccc(C(F)(F)F)c1	3%[46.1 µM]	-6%[46.1 µM]	nt	-8	34%	nt	nt	nt	nt	nt	nt
CCNC(=S)N/N=C/c1ccc(C(=O)O)cc1	-7%	?	18µM*	5	-5%	1%	2%[10.4 µM]	11%	7%	7%	20%
COc1cc(CN2CCC3(CC2)CC3C(=O)Nc2ccc3sc(C)nc3c2)ccc1F (centres undefined)	nt	nt	nt	nt	-10%	nt	nt	nt	nt	nt	nt
Cc1oc2c(O)c(O)ccc2c(=O)c1-c1ccccc1	nt	nt	11µM*	-15	-16%	-1%	6%	-1%	-27%	?	-22%
C[N+](C)=C1SCC(C)(/C=N/O)S1 (centres undefined)	4%	?	14µM*	4	-2%	27%	58%	-10%	0%	12%	1%
COc1ccc(S(=O)(=O)N2CCN(Cc3ccccc3OC)CC2)cc1	nt	nt	nt	-15	-16%	nt	nt	nt	nt	nt	nt
Cc1cnc(SCc2cnc(C)nc2N)nc1	-7%[46.1 µM]	8%[46.1 µM]	2%	37	-10%	-3%	nt	nt	nt	nt	nt
Cc1cccc(-n2[nH]c3c4c(ccc3c2=O)C(=O)c2ccccc2C4=O)c1	-13%	0%	-19%	-28	-24%	?	nt	nt	nt	nt	nt
Cc1cc(C)c(C#N)c(SCc2c(F)cccc2[N+](=O)[O-])n1	13%	-26%	9%	6	-6%	?	nt	nt	nt	nt	nt
Cc1c(C(=O)NCCC2CCCN2C)cnn1-c1nccc(-c2ccccc2F)n1 (centres undefined)	nt	nt	nt	nt	-14%	nt	nt	nt	nt	nt	nt
CN(c1ccccc1)S(=O)(=O)c1cccc(NC(=O)CN2CCc3ccccc3C2)c1	?	nt	-3%	-15	-11%	-5%	nt	nt	nt	nt	nt
COc1ccc(CCC(=O)Nc2cc(Cl)ccc2N2CCN(C)CC2)cc1	?	-27%	-1%	-3	-12%	?	nt	nt	nt	nt	nt
O=[N+]([O-])c1ccc(N/N=C/c2ccc[nH]2)cc1	?	?	18µM*	?	0%	1µM*	0%[10.4 µM]	1%	-26%	-18%	?
Cc1ccc(CN2CCC(N3CC(C)OC(C)C3)CC2)cc1 (centres undefined)	nt	nt	16µM*	-12	-18%	12%	?	5%	3%	5%	1%
Cc1ccc(C)c(N2CCN(C(=O)C3CCC(CNS(=O)(=O)c4ccc(Br)s4)CC3)CC2)c1 (centres undefined)	-18%[46.1 µM]	-5%[46.1 µM]	nt	-22	?	nt	nt	nt	nt	nt	nt
COc1ccc(CCCC(=O)N/N=C/c2ccccc2OC)cc1	nt	nt	16µM*	47	2%	-19%	-12%[10.4 µM]	-12%	?	40µM*	25µM*
COc1ccccc1OCC#CCN1CCOCC1	-7%[14.2 µM]	16%	11µM*	-7	24%	-9%	5%[10.4 µM]	0%	1%	2%	14%
Cc1ccccc1CSc1ncc(CO)n1Cc1ccc(F)cc1	nt	-1%[46.1 µM]	nt	-3	-7%	nt	nt	nt	nt	nt	nt
O=c1c2cn[nH]c2[nH]c(=S)n1-c1ccccc1F	11%	-36%[14.3 µM]	7.1µM*	3	4%	nt	2%[38.3 µM]	-2%	-3%	-6%	-1%
Clc1ccccc1-c1cc(NCc2ccccc2)ncn1	nt	nt	-3%	nt	16%	nt	nt	nt	nt	nt	nt
CCn1cc(Cl)c(C(=O)Nc2nccs2)n1	?	-14%[46.1 µM]	4µM*	-33	32%	?	-8%[10.4 µM]	-4%	1%	3%	8%
Oc1cccc2nc3ccccc3nc12	nt	nt	18µM*	6	10%	?	-2%[10.4 µM]	-10%	?	-21%	?
SMILES	MARV entry inh	LASV entry inh	Giardia FBPA inh-1	HCMV antiviral	FMDV antiviral	HCV inhibitor	Giardia growth	Mammalian tox	Giardia FBPA inh-2	Rabbit FBPA inh	GAPDH coupling
N#Cc1c(C#N)c(O)c2ccccc2c1O	nt	nt	20µM*	7	4%	17%	?	-7%	?	?	?
CC(=O)c1ccc(NC(=O)CNCc2cccs2)cc1	nt	nt	?	33	55%	4%	nt	nt	nt	nt	nt
COCc1cc(=O)[nH]c(=S)[nH]1	10%	-1%	4.5µM*	-26	-19%	8%	?	-4%	5%	1%	13%
Cc1cccc(N2C(=O)CC(Sc3ncn[nH]3)C2=O)c1 (centres undefined)	-16%[46.1 µM]	2%[46.1 µM]	20µM*	-39	-1%	15%	22%	-3%	10%	8%	13%
O=C1Nc2ccc(-c3cccnc3)cc2C1=Cc1cc(Br)c(O)c(Br)c1	nt	13µM*	nt	nt	nt	nt	nt	nt	nt	nt	nt
O=C(N/N=C/c1cccs1)C1COc2ccccc2O1 (centres undefined)	-19%	?	7%	-10	nt	-1%	nt	nt	nt	nt	nt
N#Cc1ccccc1NC(=S)NC(=O)c1cccs1	nt	nt	10µM*	92	42%	13%	?	-13%	?	?	?
CC(C)c1nn2c(=O)cc(COC(=O)c3ccc(NC(=O)c4cccs4)cc3)nc2s1	nt	15%[46.1 µM]	nt	-21	15%	nt	nt	nt	nt	nt	nt
Clc1ccc(-c2nc(NCCN3CCOCC3)c3ccccc3n2)cc1	?	4%	-1%	35	6%	?	nt	nt	nt	nt	nt
O=C(CSc1n[nH]c(-c2ccccc2)n1)c1ccc(O)c(O)c1	4%	?	8.9µM*	25	38%	?	-18%[10.4 µM]	-16%	-28%	-24%	-13%
O=C(O)c1ccc2c(=O)n(-c3ccccc3F)c(=S)[nH]c2c1	-10%[46.1 µM]	11%	2%	-10	-1%	-2%	nt	nt	nt	nt	nt
O=C(Nc1nccs1)c1ccccn1	nt	nt	18µM*	42	54%	6%	?	-15%	1%	2%	3%
CC12CCC(=O)C=C1CCC1C2CCC2(C)C1CCC2(O)C(=O)CO (centres undefined)	nt	nt	nt	1	-22%	-13%	nt	nt	nt	nt	nt

Screening results from PubChem BioAssay.
